GLS inhibitor: blocks human kidney-isoform glutaminase activity. GLS enzymatic activity, qHTS titration. Potency, µM (series often up to 45.5 µM), hits mostly inhibitors. hit rate 0.21% among 410,000. AID 624170
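Glutamate formation by hKGA was monitored fluorometrically using coupled glutamate oxidase, HRP and Amplex Red. Substrate was added as 1 mM L-glutamine solution; incubation was 30 min at RT after an initial read.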
JMJD2A Tudor: inhibitors of human JMJD2A Tudor domain. AlphaScreen JMJD2A-Tudor / H3K4me3 peptide binding. Potency, µM (top dose mostly 114 µM), hits mostly inhibitors. hit rate 4.4% among 390,000; also: nearly all actives have a fitted effect of over 50% in size
BAZ2B inh: blocks human BAZ2B; AID 504333; hit rate 4.4% among 360,000; Q9UIF8; AlphaScreen BAZ2B-H3K14Ac peptide displacement; Potency, µM (doses to about 114 µM), hits mostly inhibitors; also: nearly all actives have a fitted effect of over 60% in size
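AlphaScreen displacement: compounds (up to 110uM) incubated 30 min at room temperature with a preformed 50 nM BAZ2B/50 nM biotinylated H3K14Ac peptide complex in PBS pH 7.4 with Tween-20. Donor and acceptor beads at 10 ug/mL final added, 20 min light-protected before reading.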
G9a inh: inhibitors of human histone lysine methyltransferase G9a; hit rate 8.8% among 350,000; G9a H3K9 monomethylation, AlphaScreen, 2 h; Q96KQ7; Potency, µM (titrated, usually from 102 µM), most hits filed as inhibitors; also: nearly all actives have a fitted effect of over 75% in size
Target sequence (Q96KQ7 913-1193 limits assumed): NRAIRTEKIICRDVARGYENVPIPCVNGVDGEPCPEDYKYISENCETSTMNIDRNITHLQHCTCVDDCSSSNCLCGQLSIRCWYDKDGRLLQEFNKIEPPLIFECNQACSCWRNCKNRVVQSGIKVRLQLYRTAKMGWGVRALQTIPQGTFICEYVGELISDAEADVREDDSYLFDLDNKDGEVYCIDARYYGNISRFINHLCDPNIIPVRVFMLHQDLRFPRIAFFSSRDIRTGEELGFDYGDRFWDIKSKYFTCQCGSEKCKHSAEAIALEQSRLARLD
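Step 1: enzyme (final 20 nM) with compound, 15 min RT. Step 2: substrate peptide 500 nM and SAM 20 uM, 2 h RT. Step 3: anti-H3K9me1 antibody and AlphaScreen beads, 10 min, then plate read.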
HP1b binding inh: inhibitors of HP1-beta chromodomain binding to methylated histone tails | P83916 | AlphaScreen HP1-beta / biotin-H3K9me3 peptide binding | Potency, µM (series often up to 114 µM), actives largely listed as inhibitors | hit rate 0.56% among 390,000 | AID 540317; also: nearly all actives have a fitted effect of over 70% in size
Target sequence (P83916 whole entry, looked up): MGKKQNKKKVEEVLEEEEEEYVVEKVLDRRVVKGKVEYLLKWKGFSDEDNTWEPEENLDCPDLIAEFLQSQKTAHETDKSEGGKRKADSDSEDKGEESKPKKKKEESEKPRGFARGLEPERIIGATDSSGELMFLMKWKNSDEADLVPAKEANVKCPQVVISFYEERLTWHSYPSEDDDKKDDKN
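HP1-beta protein (50 nM final) preincubated 30 min at room temperature with biotinylated H3(1-18)K9me3 peptide (50 nM) in PBS pH 7.4, 0.01% Tween-20, then compound added for 30 min. AlphaScreen streptavidin donor/nickel chelate acceptor beads (10 ug/mL final), 30 min dark, luminescence read.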
Numbers stand for hits; [ ] = dose if it differs, or a comment. A selection: hits, their analogues and other compounds. The true share with any hit is near 10%. Calls follow the shape of the dose curve; as a rule, active = well fitted curve in the direction sought with a large enough effect; inconclusive = small, poorly fitted or top-dose-only effect, or another doubt; inactive = no such curve, though single readings can be large; an effect the other way counts as inactive or inconclusive.

What do the screens show for `Cc1[nH]c2ccc(C(=O)NCCN3CCCCCC3)cc2c1C`?
GLS inhibitor: inactive; JMJD2A Tudor: inconclusive; BAZ2B inh: inactive; G9a inh: 50µM; HP1b binding inh: inactive

Results for C#CCOCCOCCOCCNc1nc(N2CCN(C(=O)[C@H](CCC(=O)O)n3cc(C(N)CC(C)C)nn3)CC2)nc(N2CCN(C(=O)[C@H](CCC(=O)O)n3cc(C(N)[C@H](C)CC)nn3)CC2)n1 (stereo not given in full) ?
GLS inhibitor: inactive; JMJD2A Tudor: 79.4µM; BAZ2B inh: 50.1µM; G9a inh: inactive; HP1b binding inh: inactive

How did Cc1ccc(N=Cc2cccc(O)c2O)c(C)c1 do in these assays?
JMJD2A Tudor: 35µM; BAZ2B inh: inactive; G9a inh: inconclusive; HP1b binding inh: 16µM

How did COc1cc(OC)cc(C(=O)NCCCN2CCOCC2)c1 do in these assays?
GLS inhibitor: inactive; JMJD2A Tudor: inactive; BAZ2B inh: inactive; G9a inh: inactive; HP1b binding inh: inactive

How did CCCCN(C)C(=O)c1coc(=O)c2ccccc12 do in these assays?
GLS inhibitor: inactive; JMJD2A Tudor: inactive; BAZ2B inh: inactive; G9a inh: inactive[12.7 µM]; HP1b binding inh: inactive

How did O=C(Nc1ccc(-c2n[nH]c(=S)o2)cc1)c1ccccc1 do in these assays?
GLS inhibitor: inactive; JMJD2A Tudor: inconclusive; BAZ2B inh: inactive; G9a inh: 32µM; HP1b binding inh: inactive

Results for Cn1c(NN)nc2ccccc2c1=O ?
GLS inhibitor: inactive; JMJD2A Tudor: inactive; BAZ2B inh: inactive; G9a inh: 50µM; HP1b binding inh: inactive

What do the screens show for `COc1ccc2sc(/C=C/c3ccccc3O)[n+](C)c2c1`?
GLS inhibitor: inactive; JMJD2A Tudor: inconclusive; BAZ2B inh: inconclusive; G9a inh: 44.7µM; HP1b binding inh: inactive

What do the screens show for `Cc1cc(NCCCn2ccnc2)n2c(nc3ccccc32)c1C#N`?
GLS inhibitor: inactive; JMJD2A Tudor: inactive; BAZ2B inh: inactive; G9a inh: inactive[12.7 µM]; HP1b binding inh: inactive

What do the screens show for `COc1ccc(N2CCN(S(=O)(=O)c3c(C)[nH]c(=O)[nH]c3=O)CC2)cc1`?
GLS inhibitor: inactive; JMJD2A Tudor: inactive; BAZ2B inh: inactive; G9a inh: inconclusive; HP1b binding inh: inactive

Results for CCc1cc(SC#N)cc(C)c1NC(=O)CCl ?
GLS inhibitor: inactive; JMJD2A Tudor: inactive; BAZ2B inh: inactive; G9a inh: 40µM; HP1b binding inh: inactive

How did O=C(O)C1CC2C3CC(C(=O)O)C(C3)C2C1 (stereo not given) do in these assays?
GLS inhibitor: inactive; JMJD2A Tudor: inactive; HP1b binding inh: inactive

Results for O=C(Nc1ccc(Cl)cc1F)C1CCCN(C2=NS(=O)(=O)c3ccccc32)C1 (stereo not given) ?
GLS inhibitor: inactive; JMJD2A Tudor: inactive; BAZ2B inh: inactive; G9a inh: 50.1µM; HP1b binding inh: inactive

What do the screens show for `Cc1nnc(N2C(=O)C(O)=C(C(=O)c3ccco3)C2c2ccc(C(C)(C)C)cc2)s1` (stereo not given)?
GLS inhibitor: inactive; JMJD2A Tudor: inactive; BAZ2B inh: inactive; G9a inh: inconclusive; HP1b binding inh: inactive

What do the screens show for `O=C(C1CC(=O)N(c2ccc(F)cc2)C1)N1CCN(c2ccc(F)cc2)CC1` (stereo not given)?
GLS inhibitor: inactive; JMJD2A Tudor: inactive; BAZ2B inh: inactive; HP1b binding inh: inactive

What do the screens show for `COc1ccc(N2C(=O)c3ccccc3C2=O)cc1`?
GLS inhibitor: inactive; JMJD2A Tudor: inactive; BAZ2B inh: inactive; G9a inh: inactive[12.7 µM]; HP1b binding inh: inactive

Results for O=C(NCCCn1ccnc1)Nc1cccc(Cl)c1 ?
GLS inhibitor: inactive; JMJD2A Tudor: 44.7µM; BAZ2B inh: 25.1µM; G9a inh: inactive; HP1b binding inh: inactive

How did CC(=O)Nc1ccc(NC2CCCCC2NS(=O)(=O)c2ccc(Cl)cc2)cc1 (stereo not given) do in these assays?
GLS inhibitor: inactive; JMJD2A Tudor: inactive; BAZ2B inh: inactive; G9a inh: 40µM; HP1b binding inh: inactive

What do the screens show for `CC(C)(C)c1ccc2c(c1)N(CC(=O)NCCCN1CCN(c3ccccc3F)CC1)C(=O)CO2`?
GLS inhibitor: inactive; JMJD2A Tudor: inactive; BAZ2B inh: inactive; G9a inh: inactive; HP1b binding inh: inactive

What do the screens show for `CN(C)c1ccc(N2C(=O)CSC2=S)cc1`?
GLS inhibitor: inactive; JMJD2A Tudor: 40µM; BAZ2B inh: 40µM; G9a inh: inconclusive; HP1b binding inh: inconclusive

Results for COc1ccc2sc(N(CCN(C)C)C(=O)c3ccc4ccccc4c3)nc2c1 ?
GLS inhibitor: inactive; JMJD2A Tudor: 40µM; BAZ2B inh: inconclusive; G9a inh: 40µM; HP1b binding inh: inactive

Results for CCC(=O)Nc1nnc(Cc2ccccc2)s1 ?
GLS inhibitor: inactive; JMJD2A Tudor: inactive; BAZ2B inh: inactive; G9a inh: inactive[12.7 µM]; HP1b binding inh: inactive

What do the screens show for `O=C(CCCN1C(=O)c2cccc3cccc(c23)C1=O)NCCN1CCOCC1`?
GLS inhibitor: inactive; JMJD2A Tudor: inactive; BAZ2B inh: inactive; G9a inh: inactive; HP1b binding inh: inactive

What do the screens show for `COCCNC(=O)CCc1c(C)n(C)c2cc(-c3cc(OC)c(OC)c(OC)c3)nn2c1=O`?
GLS inhibitor: inactive; JMJD2A Tudor: inactive; BAZ2B inh: inactive; G9a inh: inactive; HP1b binding inh: inactive

What do the screens show for `O=C(NC1CCCC1)C1CCCN1S(=O)(=O)c1cccc2cccnc12` (stereo not given)?
GLS inhibitor: inactive; JMJD2A Tudor: inactive; BAZ2B inh: inactive; G9a inh: inactive; HP1b binding inh: inactive

Results for COc1ccccc1NS(=O)(=O)c1cc2c3c(c1)CC(=O)N3CCC2 ?
GLS inhibitor: inactive; JMJD2A Tudor: inactive; BAZ2B inh: inactive; G9a inh: inactive; HP1b binding inh: inactive

Results for CCOc1ccc(C2C(C#N)=C(N)SC(N)=C2C#N)cc1OC ?
BAZ2B inh: inconclusive; G9a inh: 8.9µM

Results for COC(=O)Cn1c(-c2ccc(OC)cc2)c(-c2ccc(OC)cc2)nnc1=O ?
GLS inhibitor: inactive; JMJD2A Tudor: inactive; BAZ2B inh: 56µM; G9a inh: inactive[0.501 µM]; HP1b binding inh: inactive

How did Cc1ccc(CNC(=O)c2nn(C)c(C)c2[N+](=O)[O-])cc1 do in these assays?
GLS inhibitor: inactive; JMJD2A Tudor: inactive; BAZ2B inh: inactive; G9a inh: inactive; HP1b binding inh: inactive

What do the screens show for `COc1ccc(NS(=O)(=O)c2ccc3[nH]c4c(c3c2)CCCCC4)cc1`?
GLS inhibitor: inactive; JMJD2A Tudor: 31.6µM; BAZ2B inh: inactive; G9a inh: inconclusive; HP1b binding inh: inconclusive

Results for CN(CCOc1ccccc1)C(=S)Nc1ccc(OC(F)F)cc1 ?
GLS inhibitor: inactive; JMJD2A Tudor: inactive; BAZ2B inh: inactive; G9a inh: inactive; HP1b binding inh: inactive

Results for CSc1ccc(C2C(C(=O)c3ccco3)=C(O)C(=O)N2c2nnc(SC)s2)cc1 (stereo not given) ?
GLS inhibitor: inactive; JMJD2A Tudor: 7.1µM; BAZ2B inh: inconclusive; G9a inh: inconclusive; HP1b binding inh: inactive

How did COc1ccc(/C=N/NC(=O)CN(c2ccc(OC)cc2)S(=O)(=O)c2ccccc2)cc1 do in these assays?
GLS inhibitor: inactive; JMJD2A Tudor: inconclusive; BAZ2B inh: inactive; G9a inh: inconclusive; HP1b binding inh: inactive

Results for COc1cccc(NC(=O)CCN2C(=O)c3ccccc3S2(=O)=O)c1 ?
GLS inhibitor: inactive; JMJD2A Tudor: inactive; BAZ2B inh: inactive; G9a inh: inactive; HP1b binding inh: inactive

Results for O=C1CCCN1c1ccc(C(=O)N(Cc2nnc(-c3ccccc3Cl)o2)C2CC2)cc1 ?
GLS inhibitor: inactive; JMJD2A Tudor: inactive; BAZ2B inh: inactive; G9a inh: 12.6µM; HP1b binding inh: inactive
